High-throughput results deposited in PubChem BioAssay by National Center for Advancing Translational Sciences (NCATS).
The list is not random: actives were taken first. Their share in the collection is about 3%.
TrxR1 substrate: qHTS Assay for Substrates of Mammalian Selenoprotein Thioredoxin Reductase 1 (TrxR1): qHTS. Thioredoxin reductase 1, cytoplasmic (Rattus norvegicus), O89049. purified TrxR1 substrate turnover, NADPH consumption readout. Potency, µM (top dose mostly 114 µM). hit rate 0.01% among 390,000; note: nearly all actives have a fitted effect of over 50% in size
Target sequence (O89049 whole entry, looked up): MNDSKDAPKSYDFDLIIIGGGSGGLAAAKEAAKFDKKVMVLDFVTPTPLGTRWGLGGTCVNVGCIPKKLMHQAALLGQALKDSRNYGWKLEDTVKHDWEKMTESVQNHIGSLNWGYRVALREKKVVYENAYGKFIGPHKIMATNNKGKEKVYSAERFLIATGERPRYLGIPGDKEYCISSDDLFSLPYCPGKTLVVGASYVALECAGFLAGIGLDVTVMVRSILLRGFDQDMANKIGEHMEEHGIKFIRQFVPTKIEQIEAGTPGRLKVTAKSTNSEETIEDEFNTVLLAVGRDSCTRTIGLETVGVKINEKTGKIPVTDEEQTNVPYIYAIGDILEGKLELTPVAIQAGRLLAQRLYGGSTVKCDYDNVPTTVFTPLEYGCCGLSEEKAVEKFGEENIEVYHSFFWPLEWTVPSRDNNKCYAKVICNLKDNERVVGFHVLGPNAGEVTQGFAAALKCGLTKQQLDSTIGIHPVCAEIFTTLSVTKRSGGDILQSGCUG
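Rat TrxR1, dispensed at 90 nM, was prereduced with 400 uM NADPH (final) for 5 min at ~22 deg C, then incubated with compound 15 min before 400 uM selenite. A first-read NADPH fluorescence drop versus no-compound background flagged substrates.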
Nrf2 inh: Nrf2 qHTS screen for inhibitors; A549 ARE-Fluc reporter, luciferase luminescence, 18-24 h; hit rate 2.1% among 360,000; Potency, µM (titrated, usually from 46 µM), usual class: inhibitors; note: nearly all actives have a fitted effect of over 60% in size
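Nrf2 function is reported as luminescence of an ARE-controlled luciferase in A549 cells. Compounds were tested at several concentrations, and a CellTiter-Fluor read on the same wells flagged cytotoxicity.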
TrxR1 inh: qHTS Assay for Inhibitors of Mammalian Selenoprotein Thioredoxin Reductase 1 (TrxR1): qHTS; Thioredoxin reductase 1, cytoplasmic (Rattus norvegicus), O89049; recombinant rTrxR1, NADPH fluorescence consumption, selenite substrate; Potency, µM (top dose mostly 114 µM), actives largely listed as inhibitors; hit rate 1% among 390,000; AID 588453, 2011; note: nearly all actives have a fitted effect of over 65% in size
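Rat TrxR1 (90 nM in the dispensed reagent) was pre-reduced with 400 uM NADPH for 5 min at room temperature, then incubated with compound for 15 min. After 400 uM selenite was added, NADPH fluorescence (Ex 340/Em 450 nm) was followed for 8 min.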
GALK inhibitor: qHTS Assay for Inhibitors of Human Galactokinase (GALK); Purified GALK, Kinase-Glo residual ATP luminescence; Potency, µM (doses to about 57.5 µM), most hits filed as inhibitors; hit rate 0.007% among 270,000; AID 1868, 2009
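Galactose (100 uM) and ATP (35 uM) were turned over by 5 nM GALK for 1 h at RT. Kinase-Glo Plus then converted the remaining ATP into a luminescent signal.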
Nrf2 activator: qHTS of Nrf2 Activators. hit rate 0.31% among 410,000. AREc32 ARE-luciferase reporter (MCF7-derived line), luminescence, 24 h. Potency, µM (series often up to 46.1 µM), most hits filed as activators; note: nearly all actives have a fitted effect of over 65% in size
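AREc32 cells carrying an ARE-driven firefly luciferase reporter were seeded at 1000 cells/well in OPTI-MEM with 5% FBS, then exposed to compound for 24 hr at 37 deg C. Luminescence was read with Steady-Glo after 30 min at RT.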
A549 tox: Nrf2 qHTS screen for inhibitors: counterscreen for cytotoxicity | AID 504648, 2011 | A549 ARE-Fluc cells, CellTiter-Fluor viability, 18-24 h | Potency, µM (series often up to 46 µM), hits mostly inhibitors | hit rate 0.16% among 390,000
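Cytotoxicity counterscreen: CellTiter-Fluor fluorescence was measured in A549 ARE_Fluc cells after 18-24 h of compound exposure in a concentration series. The subsequent BugLite luminescent read reports ARE-luciferase activity.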
Numbers stand for hits; n = inactive; u = inconclusive; x = not tested or not shown; [ ] = another dose, or the depositor's remark. Calls come from the whole dose curve; as a rule, active = well fitted curve in the direction sought with a large enough effect; inconclusive = small, poorly fitted or top-dose-only effect, or another doubt; inactive = no such curve, though single readings can be large; an effect the other way counts as inactive or inconclusive.

SMILES | TrxR1 substrate | Nrf2 inh | TrxR1 inh | GALK inhibitor | Nrf2 activator | A549 tox
COc1ccc(C(=O)N(Cc2ccco2)Cc2cccs2)cc1 | n | n | n | x | x | n
COc1ccc(-c2c(C#Cc3ccsc3)c3ccccc3n2C)cc1 | n | n | 10µM | x | n | n
CCC(=O)N1CCN(c2ccc(NC(=O)c3cc4ccccc4o3)cc2Cl)CC1 | n | u | n | n | n | u
CCn1c(-c2ccccc2Cl)nn(CC(=O)Nc2cc(Cl)ccc2Cl)c1=S | n | 16.4µM | n | n | n | n
COc1ccc(-c2cn3nc(N4CCCC(C(=O)Nc5ccccc5F)C4)sc3n2)cc1 (stereo not given) | n | u | n | x | n | n
COc1c(C)cc(NS(=O)(=O)c2ccc3c(c2)OCCO3)cc1C | n | 23µM | n | x | n | n
CCS(=O)(=O)c1ncc(Cl)c(C(=O)Nc2ccc(S(=O)(=O)N3CCCC(C)C3)cc2)n1 (stereo not given) | n | u | 2.5µM | n | u | u
CCCCCCn1c2c(c(=N)c3c1CCC3)CCC2 | n | 15µM | n | n | n | n
CCOc1ccc(CCNC(=O)CCn2c(=O)c3cccn3c3ccc(F)cc32)cc1 | n | u | n[11.4 µM] | x | n | n
CC1=C(C(=O)Nc2ccc(Cl)cc2)C(c2ccccc2)n2ncc(C(=O)Nc3ccccc3)c2N1 (stereo not given) | n | 16µM | n | x | n | n
Cn1cnc([N+](=O)[O-])c1Oc1cccc2ccccc12 | n | n | 8.9µM | n | n | n
COc1ccc(F)cc1S(=O)(=O)NCCc1sc2nc(-c3ccc(F)cc3)nn2c1C | n | x | n | x | n | u
N#Cc1nc(Nc2cc(F)cc(F)c2)c2ncn(CCCO)c2n1 | x | n | x | x | x | n
COc1ccc(C(=O)N2CCC(c3nc(-c4ccc(S(=O)(=O)N5CCCC5)cc4)no3)CC2)cc1 | n | 20.6µM | n | x | n | u
Cc1ccc(-c2noc(CSc3nnc(C)n3-c3ccc(C)c(C)c3)n2)cc1 | n | 16.4µM | n | x | n | n
O=C(NCc1ccc(F)cc1)c1cnc(N2CCCCC2)c2ccccc12 | n | x | n | x | n | n
CCOC(=O)N1CCN(C(=O)CN(c2ccc(C)cc2C)S(=O)(=O)c2ccccc2)CC1 | n | n | n | x | n | n
C=CCN(CC=C)C(=S)NC(=O)c1ccc(OC)cc1 | n | n | n | n | n | n
COc1ccc2c(c1)CC/C(=C/c1ccncc1)C2=O | n | n | n | x | 22.4µM | n
CC(=O)Nc1ccc(NC(=O)COC(=O)CCNS(=O)(=O)c2c(Cl)cccc2Cl)cc1 | n | n | n | x | n | n
CCOc1ccc(CC(=O)C2C(=O)CC(C)(C)CC2=O)cc1OCC | n | n | 35.5µM | n | n | n
COc1ccc(-c2oc3ncn4nc(-c5ccc(Cl)cc5)nc4c3c2-c2ccc(OC)cc2)cc1 | n | n | n | x | n | n
CC(C)C1Nc2ccc(C(=O)O)cc2C2C=CCC21 (stereo not given) | n | n | u | n | n | n
O=C1C2C3C=CC(CO)(O3)C2C(=O)N1c1ccccc1-c1ccccc1 (stereo not given) | n | u | 0.891µM | n | n | u
COC(=O)c1cscc1S(=O)(=O)Cc1ccccc1 | n | n | 20µM | n | n | n
SMILES | TrxR1 substrate | Nrf2 inh | TrxR1 inh | GALK inhibitor | Nrf2 activator | A549 tox
N=c1ccn(Cc2ccc(Cl)cc2)cc1 | n | x | n | n | n | u
Cc1ccc(O/C=C2/Nn3c(nnc3-c3cc(-c4ccccc4)n[nH]3)S2)cc1 | n[0.0914 µM] | n | n | x | x | n
Cc1cc(C#Cc2c(-c3ccccc3)n(C)c3ccccc23)ccc1F | n | n | 35µM | x | n | n
CN(C)c1oc(-c2ccc(Cl)cc2)nc1S(=O)(=O)c1ccccc1 | n | n | 35µM | n | n | n
Cc1ccc(S(=O)(=O)N2CCCC(C)C2)cc1 (stereo not given) | n | n | n | n | n | n
Cc1cccc(N2CCN(C(=O)CSCc3ccc(F)cc3)CC2)c1C | n | x | n | x | n | n
CN(C)S(=O)(=O)c1cccc(-c2nn(-c3ccccc3)cc2/C=C(\C#N)c2nc3ccccc3[nH]2)c1 | n | u | n | n | n | n
COc1ccc2oc(=O)c(-c3csc(/C(C#N)=C/c4ccc(F)cc4)n3)cc2c1 | u | n | u | x | n | n
O=C(NCc1cccnc1)c1ccc([N+](=O)[O-])cc1 | n | n | n | n | n | n
CC(C)Oc1ccc(CNC(=O)CCCN2C(=O)c3cccnc3Oc3ccc(Cl)cc32)cc1 | n | u | n | x | n | n
Cc1nn(-c2ccccn2)c2c1C(=O)C(Br)CC2 (stereo not given) | n | u | 13µM | n | n | n
COc1ccccc1/C=C/c1nc2ccccc2o1 | n | x | n | x | x | x
Cc1ccccc1CS(=O)(=O)c1ccc(C(=O)N2CCOCC2)cc1[N+](=O)[O-] | n | u | n | n | u | n
Cc1cc2oc(=O)cc(-c3ccccc3)c2c(C)c1-c1ccc(O)cc1 | n | 16.4µM | n | x | n | n
Cc1ccccc1-n1nc(C)c2cc(C(=O)N3CCN(S(=O)(=O)c4ccc(F)cc4)CC3)sc21 | n | x | n | n | n | n
Cc1ccc(/C=C2\SC(=S)N(CCC(=O)NCCCN3CCOCC3)C2=O)cc1 | n | u | n | n | u | 14.6µM
O=C(NCCc1nc2ccccc2[nH]1)c1ccc(F)cc1 | n | x | n | n | n | n
COc1cccc(NC(=O)/C(C#N)=C/c2c(C)n(Cc3ccccc3)c3ccccc23)c1 | n | 11.6µM | n | x | n | n
Cc1ccc(-n2nnnc2Sc2ccc(S(=O)(=O)NCCN(C)C)cc2[N+](=O)[O-])cc1 | n | 10.3µM | u | n | u | 6.51µM
CC(=O)N1c2ccc(S(=O)(=O)NCC3CCC(C(=O)Nc4ccc(F)cc4)CC3)cc2CC1C (stereo not given) | n | x | n | x | n | n
CC(C)CCN(Cc1ccco1)C(=O)c1cc2c(s1)-c1ccccc1OC2 | n | u | n | x | n | n
C=C(c1ccccc1Cl)[n+]1ccccc1 | n | 7.3µM | n | n | n | u
Cn1cccc1/C=N/NC(=O)Cc1cccc2ccccc12 | n | 18µM | n | n | n | n
CCOc1ccc(CN2CCNC(=O)C2CC(=O)NCc2cc(C)n(C)n2)cc1 (stereo not given) | n | n | u | n | n | n
COc1ccc(C(=O)N2CCC(C(=O)Nc3ccccc3Cl)CC2)cc1 | n | n | n | x | n | n
CCOc1ccc(CNC(=O)c2ccc3c(c2)nc2n3CCOC2)cc1OC | n | x | n | x | n | n
Cc1ccc(NC(=O)Nn2cnnc2)cc1Cl | n | n | n | n | n | n
